High-throughput results deposited in PubChem by National Center for Advancing Translational Sciences (NCATS).
NPC1 prom act: NPC1 promoter activation; Huh7 NPC1 promoter luciferase reporter, 24 h; Potency, µM (top dose mostly 9.22 µM), inactives show at the top dose activation, most hits filed as activators; 320,000 tested, 2.4% active; further: % of control where 0% means no effect; nearly all actives have a fitted effect of over 60% in size
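Luminescence from an NPC1 promoter-driven luciferase reporter in stably transfected Huh7 cells was measured after 24 h compound treatment at 37 °C, followed by 10 min ambient incubation with luciferase detection reagent.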
Rab9 prom act: activates the Rab9 promoter. Huh7 Rab9 promoter-luciferase reporter, luminescence, 24 h. Potency, µM (titrated, usually from 9.22 µM), inactives show at the highest dose activation, negative = inhibition, usual class: activators. 320,000 tested, 2.8% active; further: % of control where 0% means no effect; nearly all actives have a fitted effect of over 60% in size
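Cells were plated at 1500 per well in reduced-serum medium with 10% FBS and left 2 h. Compound in DMSO was then added for 24 h at 37 °C. Reporter signal was read by luminescence after 10 min with luciferase detection reagent.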
FLuc modulator: counter-screen for miR-21 project: firefly luciferase inhibitors or activators; 360,000 tested, 6.9% active; AID 588342; P08659; purified FLuc, Km substrates, luminescence inhibition; Potency, µM (titrated, usually from 57.5 µM), without a hit: at the top dose activity change, negative = inhibition, most hits filed as inhibitors;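 further: plate controls were vehicle for no effect and reference inhibitor for full effect; nearly all actives have a fitted effect of over 55% in size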
Target sequence (P08659 whole entry, looked up): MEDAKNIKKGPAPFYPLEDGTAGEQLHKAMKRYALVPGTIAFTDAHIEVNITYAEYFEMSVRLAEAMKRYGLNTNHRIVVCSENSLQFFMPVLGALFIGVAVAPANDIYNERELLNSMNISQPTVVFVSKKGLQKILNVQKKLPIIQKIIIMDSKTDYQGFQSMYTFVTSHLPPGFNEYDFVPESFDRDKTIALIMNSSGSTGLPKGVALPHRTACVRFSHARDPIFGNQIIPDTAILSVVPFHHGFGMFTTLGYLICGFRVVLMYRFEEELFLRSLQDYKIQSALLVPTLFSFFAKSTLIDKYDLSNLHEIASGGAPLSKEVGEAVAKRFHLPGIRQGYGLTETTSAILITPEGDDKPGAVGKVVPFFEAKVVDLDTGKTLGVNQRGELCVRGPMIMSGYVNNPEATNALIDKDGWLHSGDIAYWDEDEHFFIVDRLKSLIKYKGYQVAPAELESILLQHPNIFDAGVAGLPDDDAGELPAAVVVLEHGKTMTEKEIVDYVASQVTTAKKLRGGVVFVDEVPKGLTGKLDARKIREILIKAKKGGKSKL
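Purified P. pyralis luciferase, 10 nM final, with Km-level 10 uM D-luciferin and 10 uM ATP in 50 mM Tris acetate pH 7.5, 10 mM Mg acetate, 0.01% Tween-20, 0.05% BSA; 6-point qHTS titration about 60 µM downward; luminescence read.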
SMN2 splice up: enhancers of SMN2 splice variant expression. Potency, µM (doses to about 46.1 µM), for the others: at the highest dose activity change, positive = activation, most hits filed as activators. AID 1458. HEK293 SMN2-luciferase splicing reporter, luminescence, 30-36 h. 210,000 tested, 2.8% active; further: % of control where 0% means no effect; nearly all actives have a fitted effect of over 55% in size
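qHTS luciferase splicing reporter: luminescence rises when SMN2 exon 7 is included in transfected HEK293 cells. Compound exposure lasted 30-36 h at 37C, with 4.5 mM final sodium butyrate as control, followed by a ONE-Glo read.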
ELG1 genotox: genotoxicity induction in ELG1-luciferase HEK293T cells | HEK293T ELG1-luciferase reporter, luminescence, 16 h | Potency, µM (top dose mostly 46 µM), without a hit: at the highest dose activity change, positive = activation, most hits filed as activators | 330,000 tested, 1.3% active | AID 504466; further: % of control where 0% means no effect; nearly all actives have a fitted effect of over 60% in size
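Screening used a luciferase reporter fused to human ELG1 in HEK293T cells. Luminescence was read on a CCD plate imager after 16 hr exposure and 30 min ONE-Glo incubation.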
ELG1 repair inh: blocks ELG1-dependent DNA repair in HEK293T cells; HEK293T ELG1-luciferase reporter, luminescence, 16 h; DNA damage induced by 5-fluorouridine; Potency, µM (top dose mostly 46.1 µM), without a hit: at the highest dose activity change, negative = inhibition, actives largely listed as inhibitors; 330,000 tested, 2.3% active; further: on the % scale 0 is the no-effect control and ±100 the full control effect; nearly all actives have a fitted effect of over 55% in size
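HEK293T cells expressing luciferase-tagged ELG1 (2,000/well) received 5-Fluorouridine plus compound or DMSO for 16 hr at 37 °C. Luciferase was read by ONE-Glo luminescence after 30 min at room temperature.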
The depositor's hits bear a star; u = inconclusive; x = not tested or not shown; [ ] = another dose, or the depositor's remark. Sampled rows, rich in hits. Any-hit rate of the full collection: about 9.2%. The call rests on the fitted dose curve; in most records, active means well fitted curve in the direction sought with a large enough effect; inconclusive means small, poorly fitted or top-dose-only effect, or another doubt; inactive means no such curve, though single readings can be large; an effect the other way counts as inactive or inconclusive. Potency means the concentration at half of the fitted maximal effect.

SMILES	NPC1 prom act	Rab9 prom act	FLuc modulator	SMN2 splice up	ELG1 genotox	ELG1 repair inh
CC(C)C(=O)N1CCC(c2nc(-c3ccc(S(=O)(=O)N4CCN(C)CC4)cc3)no2)CC1	-9%	-7%	-6%	-32%	-2%	-8%
O=[N+]([O-])c1ccc(O)c(Nc2ncnc3ccccc23)c1	u	14%	0.54µM*	x	1%	9%
CN(Cc1ccccc1)S(=O)(=O)c1ccc2[nH]cc(C(=O)NCC3CCCO3)c(=O)c2c1 (stereo not given)	3.2µM*	2.8µM*	11µM*	12%	u	u
Nc1nc2ccccc2n1C(=O)c1ccc(F)cc1	0.5µM*	0.28µM*	1.3µM*	x	1.2µM*	u
Cc1ccc(OCCSc2ncccn2)c(C)c1	0.63µM*	0.5µM*	2.1µM*	3.2µM*	u	u
O=C(Nc1ccccn1)c1ccc(C(=O)Nc2ccccn2)cc1	u	u	u	x	13%	u
Cc1cc(C)nc(NS(=O)(=O)c2ccc(NC(=O)c3cc(-c4ccccc4)nc4ccccc34)cc2)n1	2%	1%	u	9%	0%	-1%
COc1cc(S(=O)(=O)N2CCOCC2)ccc1NC(=O)COC(=O)/C=C/c1cc(OC)c(OC)c(OC)c1	x	x	x	x	17%	0%
Cc1ccc(Cn2nnc3c(=O)[nH]c(C4CCN(S(=O)(=O)c5ccc(S(=O)(=O)NC6CC6)cc5)CC4)nc32)cc1	-6%	0%	-1%	x	-6%	u
CN(C)C(=O)COC(=O)c1ccccc1Nc1ccc(SC(F)F)cc1	u	u	27µM*	13µM*	u	u
Cc1ccccc1N=Nc1c(C)[nH]n(-c2ccccc2)c1=O	2%	0%	u	x	-1%	6%
Cn1c(C(=O)N2CCC(C(=O)N3CCN(Cc4ccc5c(c4)OCO5)CC3)CC2)cc2sccc21	-8%	-15%	1%	-38%	-28%	7.3µM*
Cc1cccc2c1-c1sc(C(=O)N3CCN(c4ccccc4)CC3)cc1CO2	x	x	1%	24%	x	x
O=c1c2oc3ccccc3c2n(Cc2cccc(F)c2)c(=O)n1Cc1ccco1	x	x	-6%	x	x	x
O=C(NCc1ccco1)c1ccc(-c2ccccc2Cl)o1	2%	30%	17µM*	29%	16%	u
Cc1ccc(Oc2ccc(-c3nc(N)nc(N)n3)cc2)cc1	-3%	-3%	u	-10%	16%	2%
Cc1ccc(C(=O)N2CCCCC2)cc1NC1=C(Cl)C(=O)N(Cc2ccccc2)C1=O	0%	-6%	x	x	-12%	18µM*
O=C(Nc1nc(-c2ccc3c(c2)OCO3)cs1)C1COc2ccccc2O1 (stereo not given)	0%	0%	u	6%	0%	-2%
COc1ccc2nc(-c3ccccc3)cc(C(=O)N3CCC3)c2c1	-1%	1%	u	x	-4%	-27%
CCc1ccc(-c2cc3c(N4CCN(c5ccccc5)CC4)nccn3n2)cc1	x	x	19µM*	14µM*	x	x
Cc1ccsc1/C=N/N=C1\C(=O)Nc2ccccc21	u	23%	u	0%	10%	u
COC(=O)c1ccc(CNC(=O)/C=C/c2cc([N+](=O)[O-])ccc2OC(F)F)cc1	-1%	-2%	0%	0%	-1%	10µM*
CC1=C(C(=O)Nc2ccc(Cl)cc2)C(c2ccc(C(F)(F)F)cc2)n2nnnc2N1 (stereo not given)	x	x	6%	2%	x	x
Cc1ccccc1Cn1ccc(-c2ccc3c(c2)OCO3)n1	u	29%	15µM*	5%	-1%	u
CC(=O)N(/N=C1\Sc2ccccc2C1=O)c1ccc(C)cc1C	u	23%	17µM*	-68%	15µM*	u
SMILES	NPC1 prom act	Rab9 prom act	FLuc modulator	SMN2 splice up	ELG1 genotox	ELG1 repair inh
O=C(Cc1ccccc1)Nc1sc2c(c1C(=O)Nc1ccccc1Cl)CCC2	x	x	2%	1%	x	x
COc1ccc(Nc2ncnc3c2cnn3-c2ccc(C)cc2)cc1Cl	x	x	24µM*	x	x	x
CCOC(=O)C1CCN(C(=O)C(C)Sc2nnc3ccccn23)CC1 (stereo not given)	x	x	x	x	-2%	21%
COc1ccc2c(c1)CC/C(=C/c1ccco1)C2=O	2.2µM*	3.5µM*	0.67µM*	18µM*	u	u
O=C(CSCc1ccco1)c1ccc(Cl)s1	2.8µM*	u	6.7µM*	9%	7%	u
CCn1c2ccccc2c2nnc(SCCCn3c(=O)[nH]c4ccccc43)nc21	4%	-3%	-7%	x	-30%	23µM*
CC(C)=NNc1nc2sc3c(c2c(=O)[nH]1)CC(C)(C)OC3	1%	-4%	15µM*	0%	0%	7%
Clc1ccccn1	0%	1%	-1%	0%	5%	4%
Cc1cccc(NC(=O)CNC(=O)CN2C(=O)NC3(CCCc4ccccc43)C2=O)c1C (stereo not given)	-1%	0%	-1%	x	0%	-9%
CCc1ccc(CN(C(=O)Nc2cccc(Cl)c2)c2ccccn2)cc1	x	x	-19%	x	x	x
CCc1cccc(CC)c1NC(=O)CCCSc1nc2ccccc2s1	-1%	-3%	-1%	x	-5%	u
CCCCn1c2c(c(=N)c3ccccc31)CCC2	-34%	-39%	0%	x	-10%	1.6µM*
COc1ccc(C(=O)C2CCCN(C3Cc4ccccc4C3)C2)c(OC)c1 (stereo not given)	30%	u	27µM*	x	24%	u
Cc1ccc(NC(=O)Cn2nnc(C(=O)NCCc3ccccc3)c2N)c(C)c1	-5%	8%	4%	x	2%[9.26 µM]	u
O=C(COc1ccc(Br)cc1Br)NC(=S)Nc1cccc(CO)c1	0.35µM*	0.45µM*	3.8µM*	18µM*	7.3µM*	u
COC(=O)c1ccc2c(=O)n(CCO)c(=S)[nH]c2c1	-3%	-2%	3%	15%	-6%	-1%
O=C(NC1CCCCC1)c1ccc(CS(=O)(=O)c2ccc(Cl)cc2)o1	1%	0%	-1%	x	-4%	-2%
CSc1nc2ccc(NC(=O)C3CCCO3)cc2s1 (stereo not given)	3.5µM*	3.5µM*	12µM*	13µM*	10µM*	u
CSc1ccc(Cc2ccc(Cl)cc2Cl)nn1	28%	u	17µM*	-11%	12%	u
CCc1ccc(CNc2nc3nc(C)c(Cc4ccccc4)c(=O)n3[nH]2)cc1	x	x	-14%	8%	x	x
